Values joined by “and” are separate entries in the source; they are usually repeats but may differ in a detail not shown here. Equal values may be shown once. Records with an inconclusive call do not appear. Active and inactive are the calls of the source. Unless noted, the call rests on the fitted dose curve.
Columns and labels:
[1] = target: Estrogen receptor (Homo sapiens) (UniProt P03372); assay: qHTS assay for small molecule antagonists of estrogen receptor alpha signaling (AID 588513; active means well fitted curve in the direction sought with a large enough effect in the signal ratio, with a control signal flat, not every such curve was filed as active; the % refers to the signal ratio; further: on the % scale 0 is the no-effect control and ±100 the full control effect)
How it was run: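 Antagonist-mode qHTS in ER-alpha-UAS-bla HEK 293 cells: compound titration, 0.5nM estradiol for 18 h, CCF4 fluorescence, Hill-derived IC50.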

[2] = target: Estrogen receptor (Homo sapiens) (UniProt P03372); assay: qHTS assay for small molecule agonists of estrogen receptor alpha signaling (AID 588514);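 further: 0% = vehicle only and 100% = reference agonist; nearly all actives have a fitted effect of over 70% in size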
How it was run: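 Read-out: CCF4 fluorescence from a beta-lactamase reporter in ER-alpha-UAS-bla HEK 293 cells after 18 hrs of compound exposure at 37 C. Normalized to 20 nM 17-beta-estradiol (100%) and DMSO (0%).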

[3] = target: Glucocorticoid receptor (Homo sapiens) (UniProt P04150); assay: qHTS assay for small molecule agonists of glucocorticoid receptor signaling (AID 588532; active means well fitted curve in the direction sought with a large enough effect in the signal ratio, with a control signal flat; the % refers to the signal ratio;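 further: 100% = dexamethasone at 0.1 µM and 0% = DMSO only wells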); conditions: HeLa MMTV-bla, beta-lactamase ratio, agonist, 18 h; activation: stronger effect = higher value, percent of dexamethasone control, DMSO zero
How it was run: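 Quantitative HTS using CellSensor MMTV-bla HeLa cells in charcoal/dextran-treated serum; compounds tested up to 92 uM. After 18 h at 37 C, CCF4 dye reported reporter induction.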

[4] = target: Peroxisome proliferator-activated receptor delta (Homo sapiens) (UniProt Q03181); assay: qHTS assay for small molecule agonists of peroxisome proliferator-activated receptor delta signaling (AID 588534);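 further: 0% = DMSO basal wells and 100% = positive control agonist at 10 µM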
How it was run: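 Titration series tested in agonist mode on beta-lactamase reporter cells; 18 hrs at 37 C after a 5 hr pre-incubation. Readout: CCF4 fluorescence, 2 hrs RT. Hill equation gives EC50 and maximal response.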

[5] = target: Vitamin D3 receptor (Homo sapiens) (UniProt P11473); assay: qHTS assay for small molecule antagonists of vitamin D receptor signaling (AID 588541);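 further: receptor activated by calcitriol during compound treatment; series mostly up to about 77 µM; on the % scale 0 is the no-effect control and ±100 the full control effect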
How it was run: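 Antagonist-mode beta-lactamase reporter assay: HEK293T VDR-UAS-bla cells were exposed to titrated compound alongside 1-alpha,25-dihydroxyvitamin D3 at 3 nM final for 16 h. Values were normalized to the 50 nM agonist control and DMSO basal, with IC50 and efficacy from Hill equation fits.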

[6] = target: Vitamin D3 receptor (Homo sapiens) (UniProt P11473); assay: qHTS assay for small molecule agonists of vitamin D receptor signaling (AID 588543);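 further: 0% = DMSO basal and 100% = reference agonist control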
How it was run: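 Measured: β-lactamase reporter activity (CCF4, 405 nm excitation, 460/530 nm emission) in HEK293T VDR-UAS-bla cells after 16 h compound exposure at 37 °C. Normalization against 50 nM 1α,25-dihydroxyvitamin D3 and DMSO; Hill-fit EC50.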

[7] = target: Thyroid hormone receptor beta (Homo sapiens) (UniProt P10828); assay: qHTS assay for small molecule agonists of thyroid hormone receptor beta signaling (AID 588545);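 further: 0% = DMSO only and 100% = 10 nM T3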
How it was run: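 TR-UAS-bla GripTite HEK 293 cells (2500/well, medium with 2% charcoal/dextran FBS) were treated in agonist mode for 18 h at 37 C, titrated. Beta-lactamase was read by CCF4 ratio after 2 h; normalized to 10 nM T3 (100%) and DMSO, Hill-fitted for EC50 and efficacy.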

[8] = qHTS assay for small molecule antagonists of retinoid X receptor alpha signaling (AID 588546; active means well fitted inhibition curve with a large enough effect in the signal ratio, with a control signal flat, not every such curve was filed as active; the % refers to the signal ratio;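 further: cells stimulated with 9-cis-retinoic acid as agonist; on the % scale 0 is the no-effect control and ±100 the full control effect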); conditions: HEK293T RXRa-UAS-bla, beta-lactamase ratio, antagonist mode; measured here: W530 green channel, cytotoxicity proxy
How it was run: (§1)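 Beta-lactamase reporter inhibition, read as CCF4 fluorescence ratio (ex 405, em 460/530 nm) after 2 h at RT. HEK293T UAS-bla cells, 2500/well, were stimulated with 9-cis-RA at 500 or 100 nM final alongside test compound for 18 h at 37 C.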

[9] = qHTS assay for small molecule activators of the p53 signaling pathway (AID 651743; active means well fitted activation curve with a large enough effect in the signal ratio, not every such curve was filed as active; the % refers to the signal ratio; further: series mostly up to about 92 µM; % of control where 0% means no effect); conditions: HCT-116 p53RE-bla, beta-lactamase FRET ratio, 16 h; activation: stronger effect = higher value
How it was run: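 A beta-lactamase reporter under p53 response element control, stably carried by HCT-116 cells, reported pathway activation. Test compounds were applied for 16 hours at 37 C, and fluorescence was measured 2 hours after adding the B/G FRET substrate.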

[10] = qHTS assay for environmental chemicals that activate the Aryl hydrocarbon Receptor (AhR) signaling pathway (AID 651777; active means well fitted curve in the direction sought with a large enough effect; an effect the other way counts as inactive or inconclusive; further: % of control where 0% means no effect; nearly all actives have a fitted effect of over 15% in size); conditions: 1A2-DRE human hepatoma cells, luciferase, 24 h; activation: stronger effect = higher value
How it was run: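 Reporter gene assay: hepatoma cells with DRE/CYP1A2-luciferase, 24 hr compound incubation at 37 C, 5% CO2, luminescence after One-Glo (30 min, RT).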

[11] = target: Peroxisome proliferator-activated receptor alpha (Homo sapiens) (UniProt Q07869); assay: qHTS assay for small molecule agonists of the peroxisome proliferator-activated receptor alpha (PPARalpha) signaling pathway (AID 651778; active means well fitted curve in the direction sought with a large enough effect; an effect the other way counts as inactive or inconclusive; further: % of control where 0% means no effect); conditions: PathHunter PPARalpha complementation, chemiluminescence, 6 h; max response: stronger effect = higher value
How it was run: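 Chemiluminescence from complemented enzyme reported PPARalpha activation in cells after 6 hr of compound treatment at 37 C. The detection reagent was incubated for 60 min at room temperature, and compounds were scored as agonists.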

[12] = qHTS assay for small molecule agonists of the antioxidant response element (ARE) signaling pathway measured by Nrf2-dependant transcriptional activity (AID 720636; active means well fitted curve in the direction sought with a large enough effect in the repeat runs; an effect the other way counts as inactive or inconclusive;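 further: HepG2 cells with an ARE-driven luciferase reporter; % of control where 0% means no effect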)
How it was run: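 Nrf2-dependent transcription is measured in ARE-luc HepG2 cells: compound is applied for 16 hr at 37 C after a 6 hr attachment period, and luciferase activity is quantified by luminescence using ONE-Glo.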

[13] = qHTS assay for small molecule agonists of the antioxidant response element (ARE) signaling pathway measured by Nrf2-dependant transcriptional activity - cell viability counter screen (AID 720653; active means well fitted curve in the direction sought with a large enough effect in the repeat runs; an effect the other way counts as inactive or inconclusive; further: on the % scale 0 is the no-effect control and ±100 the full control effect); conditions: ARE-bla HepG2 viability, CellTiter-Glo ATP luminescence, 16 h; max response: stronger effect = lower value
How it was run: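 Cytotoxicity counter screen: intracellular ATP quantified by CellTiter-Glo luminescence in the same ARE-bla HepG2 plates, after 16 h compound exposure and a 2 h beta-lactamase substrate step.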

[14] = qHTS assay for cell viability of HEK293 cells (AID 743288; active means well fitted curve in the direction sought with a large enough effect; an effect the other way counts as inactive or inconclusive; further: on the % scale 0 is the no-effect control and ±100 the full control effect; nearly all actives have a fitted effect of over 50% in size); conditions: ATP luminescence (CellTiter-Glo), 18 h; max response: stronger effect = lower value
How it was run: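 HEK293, 18 h, 37 C, ATP luminescence. Cells at 2,000/well were allowed at least 5 h to settle before dosing; CellTiter-Glo developed 30 min at RT.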

[15] = qHTS assay for cell viability of the p53RE-bla HCT-116 cell line (AID 743292; active means well fitted curve in the direction sought with a large enough effect; an effect the other way counts as inactive or inconclusive; further: on the % scale 0 is the no-effect control and ±100 the full control effect; nearly all actives have a fitted effect of over 55% in size)
How it was run: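 ATP-based luminescence, 16 h compound exposure at 37 C, p53RE-bla HCT-116 cells at 4,000/well.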

[16] = target: Nuclear receptor subfamily 1 group I member 2 (Rattus norvegicus) (UniProt Q9R1A7); assay: qHTS assay for small molecule activators of the rat pregnane X receptor (rPXR) signaling pathway (AID 651751; call rule not given here; further: 0% is about no effect); conditions: rPXR reporter cells, luciferase (One-Glo), 24 h
[17] = qHTS assay for small molecule agonists of retinoid X receptor alpha signaling (AID 588544); conditions: HEK293T RXRa-UAS-bla, beta-lactamase reporter, 18 h; 530 nm emission;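 on activation: 0% = DMSO basal wells and 100% = reference agonist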
[18] = target: Retinoic acid receptor RXR-alpha (Homo sapiens) (UniProt P19793); assay: as above
[19] = target: Retinoic acid receptor RXR-alpha (Homo sapiens) (UniProt P19793); assay: qHTS assay for small molecule antagonists of retinoid X receptor alpha signaling (AID 588546); conditions: HEK293T RXRa-UAS-bla, beta-lactamase ratio, antagonist mode;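 further: cells stimulated with 9-cis-retinoic acid as agonist; on the % scale 0 is the no-effect control and ±100 the full control effect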
How it was run: as §1

[20] = target: Thyroid hormone receptor beta (Homo sapiens) (UniProt P10828); assay: qHTS assay for small molecule antagonists of thyroid hormone receptor beta signaling (AID 588547; active means well fitted inhibition curve with a large enough effect in the signal ratio, with a control signal flat, not every such curve was filed as active; the % refers to the signal ratio); conditions: TR-UAS-bla HEK293, beta-lactamase ratio, antagonist mode, 18 h
How it was run: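 Inhibition of T3-driven (0.4nM final) beta-lactamase reporter activity was measured over 0.59 nM to 92 uM compound after 18 h at 37 C. The cells were GripTite HEK293 TR-UAS-bla in charcoal/dextran-stripped serum, with CCF4 ratio read-out and IC50 from Hill fits.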

Sequence of Vitamin D3 receptor (Homo sapiens) (P11473 whole entry, looked up): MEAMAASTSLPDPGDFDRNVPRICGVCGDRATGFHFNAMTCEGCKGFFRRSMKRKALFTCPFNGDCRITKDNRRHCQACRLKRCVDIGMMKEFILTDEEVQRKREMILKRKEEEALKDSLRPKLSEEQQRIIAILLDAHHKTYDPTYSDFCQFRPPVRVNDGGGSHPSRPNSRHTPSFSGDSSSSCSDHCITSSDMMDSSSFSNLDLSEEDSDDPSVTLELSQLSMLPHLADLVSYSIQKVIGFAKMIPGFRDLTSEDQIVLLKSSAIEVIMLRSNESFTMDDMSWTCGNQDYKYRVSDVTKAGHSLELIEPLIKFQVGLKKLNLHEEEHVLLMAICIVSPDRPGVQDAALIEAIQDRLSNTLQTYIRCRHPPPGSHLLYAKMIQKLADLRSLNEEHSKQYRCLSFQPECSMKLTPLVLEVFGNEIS
Sequence of Nuclear receptor subfamily 1 group I member 2 (Rattus norvegicus) (Q9R1A7 whole entry, looked up): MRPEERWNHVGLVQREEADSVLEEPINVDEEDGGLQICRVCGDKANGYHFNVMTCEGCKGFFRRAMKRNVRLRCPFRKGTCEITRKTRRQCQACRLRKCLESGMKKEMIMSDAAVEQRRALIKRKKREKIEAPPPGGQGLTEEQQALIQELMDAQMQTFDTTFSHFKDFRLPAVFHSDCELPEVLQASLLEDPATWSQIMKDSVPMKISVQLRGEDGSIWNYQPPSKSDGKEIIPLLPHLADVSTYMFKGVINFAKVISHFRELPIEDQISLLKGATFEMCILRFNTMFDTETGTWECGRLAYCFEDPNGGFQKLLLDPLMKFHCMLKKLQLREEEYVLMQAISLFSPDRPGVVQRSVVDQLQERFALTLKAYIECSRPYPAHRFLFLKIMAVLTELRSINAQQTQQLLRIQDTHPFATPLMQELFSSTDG
Sequence of Estrogen receptor (Homo sapiens) (P03372 whole entry, looked up): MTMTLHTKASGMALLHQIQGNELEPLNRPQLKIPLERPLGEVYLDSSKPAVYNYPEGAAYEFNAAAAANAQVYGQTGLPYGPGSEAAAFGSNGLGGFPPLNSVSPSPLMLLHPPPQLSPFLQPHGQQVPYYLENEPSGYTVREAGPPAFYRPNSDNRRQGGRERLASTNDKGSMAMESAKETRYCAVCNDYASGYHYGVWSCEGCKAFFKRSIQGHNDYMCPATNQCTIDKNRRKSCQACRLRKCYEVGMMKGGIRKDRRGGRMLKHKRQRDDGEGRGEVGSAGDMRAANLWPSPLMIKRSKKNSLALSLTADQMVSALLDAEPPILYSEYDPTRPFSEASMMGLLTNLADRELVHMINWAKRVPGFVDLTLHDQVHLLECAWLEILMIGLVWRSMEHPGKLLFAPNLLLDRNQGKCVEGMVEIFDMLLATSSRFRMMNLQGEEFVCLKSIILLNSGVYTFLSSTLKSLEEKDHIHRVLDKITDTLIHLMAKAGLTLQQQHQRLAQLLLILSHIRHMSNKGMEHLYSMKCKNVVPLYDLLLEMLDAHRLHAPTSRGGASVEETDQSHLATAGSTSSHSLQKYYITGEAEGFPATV
Sequence of Peroxisome proliferator-activated receptor delta (Homo sapiens) (Q03181 whole entry, looked up): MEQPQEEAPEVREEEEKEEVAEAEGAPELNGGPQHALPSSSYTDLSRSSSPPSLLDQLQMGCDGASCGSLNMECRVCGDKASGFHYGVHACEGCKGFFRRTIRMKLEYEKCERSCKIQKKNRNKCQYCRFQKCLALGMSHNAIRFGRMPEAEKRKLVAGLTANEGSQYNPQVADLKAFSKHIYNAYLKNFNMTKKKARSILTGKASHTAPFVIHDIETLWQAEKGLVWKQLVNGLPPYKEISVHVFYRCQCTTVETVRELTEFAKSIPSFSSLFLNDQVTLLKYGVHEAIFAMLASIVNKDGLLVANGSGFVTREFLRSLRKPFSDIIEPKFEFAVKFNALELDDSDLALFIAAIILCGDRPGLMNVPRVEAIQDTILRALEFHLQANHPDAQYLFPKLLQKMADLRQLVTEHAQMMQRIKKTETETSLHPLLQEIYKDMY
Sequence of Retinoic acid receptor RXR-alpha (Homo sapiens) (P19793 whole entry, looked up): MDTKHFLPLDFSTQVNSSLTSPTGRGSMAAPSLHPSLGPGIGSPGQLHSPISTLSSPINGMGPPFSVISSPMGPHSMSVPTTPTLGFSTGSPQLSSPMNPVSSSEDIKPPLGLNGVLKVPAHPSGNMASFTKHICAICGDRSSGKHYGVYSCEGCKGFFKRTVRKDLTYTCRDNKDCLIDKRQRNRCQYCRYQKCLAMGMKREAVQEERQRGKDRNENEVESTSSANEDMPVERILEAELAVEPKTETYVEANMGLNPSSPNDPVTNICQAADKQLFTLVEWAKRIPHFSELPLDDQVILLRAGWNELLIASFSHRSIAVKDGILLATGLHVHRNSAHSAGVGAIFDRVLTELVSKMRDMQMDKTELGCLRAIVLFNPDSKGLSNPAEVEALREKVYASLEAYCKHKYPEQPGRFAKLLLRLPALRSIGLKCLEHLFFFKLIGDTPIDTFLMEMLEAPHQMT
Sequence of Glucocorticoid receptor (Homo sapiens) (P04150 whole entry, looked up): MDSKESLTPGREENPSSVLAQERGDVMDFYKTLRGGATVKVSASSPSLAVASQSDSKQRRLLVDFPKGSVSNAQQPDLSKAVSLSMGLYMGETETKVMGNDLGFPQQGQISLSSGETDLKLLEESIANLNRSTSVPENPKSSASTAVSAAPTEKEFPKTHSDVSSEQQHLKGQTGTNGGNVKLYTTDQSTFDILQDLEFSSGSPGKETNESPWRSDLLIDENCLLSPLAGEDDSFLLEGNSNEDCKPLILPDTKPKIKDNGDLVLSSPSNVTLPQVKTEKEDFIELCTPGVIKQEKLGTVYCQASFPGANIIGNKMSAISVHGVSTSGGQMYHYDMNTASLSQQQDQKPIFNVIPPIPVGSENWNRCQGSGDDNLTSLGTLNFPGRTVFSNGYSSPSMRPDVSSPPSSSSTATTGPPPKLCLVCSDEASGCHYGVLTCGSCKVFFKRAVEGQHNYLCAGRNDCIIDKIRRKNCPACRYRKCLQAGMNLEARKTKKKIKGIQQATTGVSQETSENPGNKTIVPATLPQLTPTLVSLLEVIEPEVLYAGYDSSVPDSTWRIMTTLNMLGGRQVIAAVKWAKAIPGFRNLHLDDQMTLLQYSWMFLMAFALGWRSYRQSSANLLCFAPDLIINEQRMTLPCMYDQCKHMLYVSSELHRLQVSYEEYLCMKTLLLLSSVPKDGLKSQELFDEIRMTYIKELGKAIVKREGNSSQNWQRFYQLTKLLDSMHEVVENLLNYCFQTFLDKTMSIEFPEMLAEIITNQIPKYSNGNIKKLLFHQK
Sequence of Thyroid hormone receptor beta (Homo sapiens) (P10828 whole entry, looked up): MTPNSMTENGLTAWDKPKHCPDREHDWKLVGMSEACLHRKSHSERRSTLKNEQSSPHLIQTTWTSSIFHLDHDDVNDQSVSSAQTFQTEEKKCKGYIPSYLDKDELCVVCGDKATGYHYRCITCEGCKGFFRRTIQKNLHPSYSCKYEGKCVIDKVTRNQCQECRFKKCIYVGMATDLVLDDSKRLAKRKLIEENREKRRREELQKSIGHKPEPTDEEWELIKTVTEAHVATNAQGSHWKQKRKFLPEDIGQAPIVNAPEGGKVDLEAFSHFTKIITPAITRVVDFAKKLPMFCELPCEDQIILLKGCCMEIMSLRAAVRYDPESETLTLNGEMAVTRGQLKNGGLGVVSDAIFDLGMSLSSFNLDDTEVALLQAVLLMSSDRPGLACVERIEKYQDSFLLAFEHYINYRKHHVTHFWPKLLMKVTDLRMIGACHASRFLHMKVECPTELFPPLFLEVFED
Sequence of Peroxisome proliferator-activated receptor alpha (Homo sapiens) (Q07869 whole entry, looked up): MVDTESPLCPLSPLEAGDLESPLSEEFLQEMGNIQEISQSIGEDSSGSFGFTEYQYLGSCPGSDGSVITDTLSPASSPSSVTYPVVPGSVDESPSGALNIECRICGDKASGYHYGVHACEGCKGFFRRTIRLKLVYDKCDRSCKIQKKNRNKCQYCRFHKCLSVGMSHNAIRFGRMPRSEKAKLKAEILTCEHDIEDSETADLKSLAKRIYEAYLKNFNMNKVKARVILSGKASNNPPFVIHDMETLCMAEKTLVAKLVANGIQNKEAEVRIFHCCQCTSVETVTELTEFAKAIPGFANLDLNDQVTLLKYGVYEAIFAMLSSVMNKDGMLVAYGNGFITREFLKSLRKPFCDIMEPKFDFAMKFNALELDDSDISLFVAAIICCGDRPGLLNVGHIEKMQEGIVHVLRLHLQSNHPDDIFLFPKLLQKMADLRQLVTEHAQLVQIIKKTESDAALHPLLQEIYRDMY

Compound	Potency [1]	Potency [2]	activation [3]	outcome [4]	Potency [5]	outcome [6]	Potency [7]	max response [8] [%]	activation [9]	activation [10]	max response [11]	Potency [12]	max response [13]	max response [14]	Potency [15]	max response [16]	max response [17] [%]	Potency [18]	max response [19]	activity change % (negative = inhibition) [20]
CS(=O)(=O)c1cc(C(F)(F)F)ccc1C(=O)c1cnoc1C1CC1	inactive	inactive	11.4% (inactive)	inactive	inactive	inactive	inactive	-9.9	-1.28% (inactive)	-0.804% (inactive)	-3.75% (inactive)	inactive	-9.62% (inactive)	-14.1% (inactive)	inactive	-4.39% (inactive)				
CCNP(=S)(OC)O/C(C)=C/C(=O)OC(C)C (centres undefined)	inactive	inactive	-6.1% (inactive)		inactive	inactive	inactive	-11.8	-1.45% (inactive)		-0.524% (inactive)	inactive	-7.95% (inactive)	-5.26% (inactive)	inactive		-7.51	inactive	3.14% (inactive)	
O=P(O)(O)CCCl	inactive	inactive		inactive	inactive	inactive	inactive	-6.38	-3.48% (inactive) and 2.67% (inactive)	-0.0383% (inactive) and -0.0843% (inactive)	0.775% (inactive) and -1.46% (inactive)	inactive	-26.8% (inactive) and 3.51% (inactive)	-9.79% (inactive) and -10.1% (inactive)	inactive	-9.16% (inactive) and -4.17% (inactive)			5.61% (inactive)	22.1% (inactive) and 18.2% (inactive)
Cn1cc(-c2ccccc2)c(=O)c(-c2cccc(C(F)(F)F)c2)c1	inactive	inactive	-15.3% (inactive)				inactive	0.227	-5.34% (inactive)	0.553% (inactive)	1.29% (inactive)	inactive	-0.838% (inactive)	-5.04% (inactive)	inactive	0.923% (inactive)			-21.3% (inactive)	1.65% (inactive)
O=C=Nc1ccc(Cl)cc1	inactive	inactive			inactive	inactive	inactive	-4.38	3.11% (inactive)	2.71% (inactive)	-0.75% (inactive)		-2.93% (inactive)	-9.38% (inactive)	inactive	8.51% (inactive)	-14.4	inactive	-10.5% (inactive)	-1.95% (inactive)
CCCN(CC)CC1COC2(CCC(C(C)(C)C)CC2)O1 (centres undefined)	inactive	inactive	11.4% (inactive)	inactive	inactive	inactive		-13.8	-4.98% (inactive)	-1.94% (inactive)	0.269% (inactive)	inactive	-11.5% (inactive)	-13.1% (inactive)	inactive	-3.48% (inactive)	-11.3	inactive	-5.06% (inactive)	
